{"source": "PubChem BioAssay (EPA / NIEHS)", "key": {"[1]": {"assay": "TOX21_PR_BLA_Followup_Agonist_viability: Viability Assessment in the Tox21 HEK293 Progesterone Receptor (PR) Agonism Beta-lactamase Follow-Up Assay (AID 2283935; active = hit-call score of the fitted dose curve at least 0.9, where 1 is the maximum;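 also: signal loss means lower viability so actives are cytotoxic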)", "how_it_was_run": "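Cells were plated in medium with 2% charcoal-stripped FBS and rested 6 hr. Compounds in DMSO were then added for 16 hr at 37C, followed by the FRET substrate step and CellTiter-Glo luminescence after 30 min.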"}, "PGR (gene 5241)": {"molecular_target": "PGR (gene 5241) (UniProt P06401)", "sequence (P06401 whole entry, looked up)": "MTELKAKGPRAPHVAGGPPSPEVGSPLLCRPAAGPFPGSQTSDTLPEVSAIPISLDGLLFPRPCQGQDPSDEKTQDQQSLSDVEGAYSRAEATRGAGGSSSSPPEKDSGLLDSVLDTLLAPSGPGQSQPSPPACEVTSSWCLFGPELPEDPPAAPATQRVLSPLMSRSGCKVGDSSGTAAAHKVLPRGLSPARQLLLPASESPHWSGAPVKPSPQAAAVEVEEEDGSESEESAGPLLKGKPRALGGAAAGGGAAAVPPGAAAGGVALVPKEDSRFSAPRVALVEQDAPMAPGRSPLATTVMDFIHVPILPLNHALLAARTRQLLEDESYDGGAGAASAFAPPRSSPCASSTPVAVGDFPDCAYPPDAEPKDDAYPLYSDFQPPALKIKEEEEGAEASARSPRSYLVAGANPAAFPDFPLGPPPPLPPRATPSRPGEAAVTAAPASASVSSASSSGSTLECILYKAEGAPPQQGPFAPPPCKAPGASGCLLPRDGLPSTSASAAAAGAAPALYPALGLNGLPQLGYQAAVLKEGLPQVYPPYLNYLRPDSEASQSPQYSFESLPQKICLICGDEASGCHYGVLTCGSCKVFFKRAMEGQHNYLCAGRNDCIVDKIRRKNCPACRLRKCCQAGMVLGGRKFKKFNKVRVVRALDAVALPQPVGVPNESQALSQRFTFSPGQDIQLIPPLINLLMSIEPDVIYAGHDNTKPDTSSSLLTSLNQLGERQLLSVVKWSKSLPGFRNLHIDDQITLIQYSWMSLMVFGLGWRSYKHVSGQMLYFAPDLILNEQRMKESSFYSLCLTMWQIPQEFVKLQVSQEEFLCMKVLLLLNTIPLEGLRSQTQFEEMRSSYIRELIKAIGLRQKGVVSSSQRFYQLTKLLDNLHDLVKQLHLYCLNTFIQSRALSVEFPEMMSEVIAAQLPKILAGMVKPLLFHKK", "assay": "TOX21_PR_BLA_Followup_Agonist_ratio: Tox21 HEK293 Progesterone Receptor (PR) Agonism Beta-lactamase Follow-Up Assay, Ratio (AID 2283933; active = hit-call score of the fitted dose curve at least 0.9, where 1 is the maximum)", "how_it_was_run": "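Cells were seeded and held 6 hr before compound addition, exposed for 16 hr at 37C, then given FRET substrate for 2 hr at room temperature. Agonism was scored from the blue/green substrate cleavage ratio against DMSO controls.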"}, "[2]": {"assay": "CEETOX_H295R_OHPREG_noMTC: CeeTox H295R High-throughput Steroidogenesis Assay for OH-Pregnenolone (OHPREG), maximum tolerated concentration (MTC) filtered results only (AID 2283912)", "conditions": "actives raise or lower the signal", "how_it_was_run": "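Medium 17alpha-hydroxypregnenolone quantified by reverse-phase HPLC-MS/MS after 48 h chemical exposure of forskolin-prestimulated (10 uM, 48 h) H295R, 0.1% DMSO final. Fitting bidirectional relative to DMSO; no maximum-tolerated-concentration filtering applied.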"}, "[3]": {"assay": "CEETOX_H295R_OHPROG_noMTC: CeeTox H295R High-throughput Steroidogenesis Assay for OH-Progesterone (OHPROG), maximum tolerated concentration (MTC) filtered results only (AID 2283914)", "conditions": "actives raise or lower the signal", "how_it_was_run": "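After 48 h forskolin (10 uM) prestimulation, H295R adrenal cells received test chemical in 0.1% DMSO for 48 h. Medium 17alpha-hydroxyprogesterone was MTBE-extracted and measured by HPLC-MS/MS; gain or loss relative to DMSO, no MTT-based MTC filtering.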"}, "[4]": {"assay": "CEETOX_H295R_CORTISOL_noMTC: CeeTox H295R High-throughput Steroidogenesis Assay for Cortisol, maximum tolerated concentration (MTC) filtered results only (AID 2283916)", "conditions": "actives raise or lower the signal", "experimental": "CEETOX_H295R is a cell-based, multiplexed-readout assay that uses H295R, a human adrenal gland cell line, with measurements taken at 48 hours after chemical dosing in a 96-well plate.CEETOX_H295R_CORTISOL_noMTC is one of 12 assay component(s) measured or calculated from the CEETOX_H295R assay (11 hormones and 1 viability assay). It is designed to make measurements of hormone induction, a form of inducible reporter, as detected with absorbance signals by HPLC-MS-MS technology. The concentrations for these components have not been pre-filtered for the maximum tolerated concentration (MTC) based on the MTT assay (_noMTC).Data from the assay component CEETOX_H295R_CORTISOL_noMTC was analyzed into 1 assay endpoint. This assay endpoint, CEETOX_H295R_CORTISOL_noMTC, was analyzed with bidirectional fitting relative to DMSO as the negative control and baseline of activity. […]\nCell culture and media preparation procedures were conducted in accordance with OECD Test No. 456 guidelines, with minor modifications. […] For steroid quantification, media samples were shipped to OpAns, LLC (Durham, NC) on dry ice, and samples were thawed to room temperature prior to liquid-liquid extraction. […] Steroid hormones were separated by HPLC, eluted using a reverse phase C18 gradient with electrospray positive ionization, followed by quantification by tandem mass spectrometry (MS/MS). Data were acquired on a MassHunter Workstation Acquisition version B03.01 (Agilent Technologies, Inc.) and processed using MassHunter Quantitative Analysis for QQQ. Accuracy was determined for each hormone analyte from 3 standards to determine upper and lower limits of quantification (ULOQ and LLOQ, respectively) using a 7-point standard curve. Precision and accuracy of the extraction and quantification methods were calculated as the percent relative standard deviation (%RSD) of the spiked standards and percent spiked standard recovered, respectively. […] Test medium was removed following chemical exposure, and cell viability was evaluated in the same wells by MTT. […]"}, "[5]": {"assay": "CEETOX_H295R_CORTIC_noMTC: CeeTox H295R High-throughput Steroidogenesis Assay for Corticosterone (CORTIC), maximum tolerated concentration (MTC) filtered results only (AID 2283917)", "conditions": "actives raise or lower the signal", "how_it_was_run": "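Human adrenal H295R cells were prestimulated 48 h with 10 uM forskolin, then exposed 48 h to chemical in 0.1% DMSO. Medium corticosterone was MTBE-extracted and quantified by HPLC-MS/MS; bidirectional fits versus DMSO, concentrations not MTC-filtered.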"}, "[6]": {"assay": "CEETOX_H295R_DOC_noMTC: CeeTox H295R High-throughput Steroidogenesis Assay for DOC, maximum tolerated concentration (MTC) filtered results only (AID 2283918)", "conditions": "actives raise or lower the signal", "how_it_was_run": "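11-Deoxycorticosterone secreted by human adrenal H295R cells quantified by HPLC-MS/MS after 48 h chemical exposure (0.1% DMSO), following 48 h 10 uM forskolin prestimulation. Concentrations not filtered by MTT-derived MTC; bidirectional fitting.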"}, "[7]": {"assay": "CEETOX_H295R_PROG_noMTC: CeeTox H295R High-throughput Steroidogenesis Assay for Progesterone (PROG), maximum tolerated concentration (MTC) filtered results only (AID 2283920)", "conditions": "actives raise or lower the signal", "how_it_was_run": "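Progesterone secreted into medium was measured by HPLC-MS/MS after MTBE extraction, following 48 h chemical exposure (0.1% DMSO) of forskolin-prestimulated (10 uM, 48 h) H295R adrenal cells. Gain or loss fitted against DMSO; no MTC filtering.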"}, "[8]": {"assay": "CEETOX_H295R_ANDR_noMTC: CeeTox H295R High-throughput Steroidogenesis Assay for Androstenedione (ANDR), maximum tolerated concentration (MTC) filtered results only (AID 2283915)", "conditions": "actives raise or lower the signal", "how_it_was_run": "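Androstenedione secreted into medium was measured by LC-MS/MS after MTBE extraction. Human adrenal H295R cells received 10 uM forskolin for 48 h before 48 h chemical exposure (0.1% DMSO). Gain or loss fitted against DMSO, including concentrations above the MTT-derived MTC.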"}, "[9]": {"assay": "CEETOX_H295R_TESTO_noMTC: CeeTox H295R High-throughput Steroidogenesis Assay for Testosterone (TESTO), maximum tolerated concentration (MTC) filtered results only (AID 2283924)", "conditions": "actives raise or lower the signal", "how_it_was_run": "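Medium testosterone, measured by HPLC-MS/MS after liquid-liquid extraction, was fitted in both directions relative to DMSO without MTC filtering. Adrenal H295R cells received 48 h chemical exposure (0.1% DMSO final) after 48 h forskolin (10 uM) prestimulation; viability by MTT.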"}}, "note": "Inconclusive results are not listed. Activity calls are given as the source filed them. The calls were made as follows, unless noted: active = hit-call score of the fitted dose curve at least 0.9, where 1 is the maximum; inactive = score below 0.9.", "data": [{"compound": "O=[N+]([O-])c1ccc(Nc2ccccc2)cc1", "values": [{"measurement": "outcome", "setting": "[1]", "value": "inactive"}]}, {"compound": "O=S(=O)(c1ccc(Cl)cc1)c1cc(Cl)c(Cl)cc1Cl", "values": [{"measurement": "outcome", "setting": "[1]", "value": "inactive"}]}, {"compound": "OC(c1ccc(Cl)cc1)(c1ccc(Cl)cc1)c1cccnc1", "values": [{"measurement": "outcome", "setting": "PGR (gene 5241)", "value": "inactive"}, {"measurement": "outcome", "setting": "[1]", "value": "inactive"}]}, {"compound": "CCOP(=S)(OCC)Oc1ccc(Cl)cc1Cl", "values": [{"measurement": "outcome", "setting": "[1]", "value": "inactive"}]}, {"compound": "CC(C)CC(C)(c1ccc(O)cc1)c1ccc(O)cc1", "values": [{"measurement": "outcome", "setting": "PGR (gene 5241)", "value": "inactive"}, {"measurement": "outcome", "setting": "[1]", "value": "inactive"}]}, {"compound": "O=S(=O)(Oc1ccc(Cl)cc1)c1ccc(Cl)cc1", "values": [{"measurement": "outcome", "setting": "[1]", "value": "inactive"}]}, {"compound": "OC[P+](CO)(CO)CO", "values": [{"measurement": "AC50", "setting": "[2]", "value": "6.42 µM (active)"}, {"measurement": "AC50", "setting": "[3]", "value": "3.48 µM (active)"}, {"measurement": "AC50", "setting": "[4]", "value": "4.63 µM (active)"}, {"measurement": "AC50", "setting": "[5]", "value": "3.54 µM (active)"}, {"measurement": "AC50", "setting": "[6]", "value": "12.3 µM (active)"}, {"measurement": "AC50", "setting": "[7]", "value": "2.5 µM (active)"}]}, {"compound": "Nc1ccc(-c2ccccc2)cc1", "values": [{"measurement": "outcome", "setting": "[1]", "value": "inactive"}]}, {"compound": "Cc1cc(Cl)ccc1N", "values": [{"measurement": "outcome", "setting": "[2]", "value": "inactive"}, {"measurement": "AC50", "setting": "[3]", "value": "25.5 µM (active)"}, {"measurement": "outcome", "setting": "[4]", "value": "inactive"}, {"measurement": "outcome", "setting": "[5]", "value": "inactive"}, {"measurement": "outcome", "setting": "[6]", "value": "inactive"}, {"measurement": "AC50", "setting": "[7]", "value": "24.1 µM (active)"}]}, {"compound": "CCCSP(=S)(OCC)Oc1ccc(SC)cc1", "note": "(centres undefined)", "values": [{"measurement": "outcome", "setting": "[1]", "value": "inactive"}]}, {"compound": "CC(C)(C1CCC(O)CC1)C1CCC(O)CC1", "note": "(centres undefined)", "values": [{"measurement": "outcome", "setting": "[1]", "value": "inactive"}]}, {"compound": "CCCSP(=S)(OCC)Oc1ccc(Cl)cc1Cl", "note": "(centres undefined)", "values": [{"measurement": "outcome", "setting": "[1]", "value": "inactive"}]}, {"compound": "Cc1ccccc1OP(=O)(Oc1ccccc1C)Oc1ccccc1C", "values": [{"measurement": "outcome", "setting": "PGR (gene 5241)", "value": "inactive"}, {"measurement": "outcome", "setting": "[1]", "value": "inactive"}]}, {"compound": "c1cc[c]([Sb]([c]2ccccc2)[c]2ccccc2)cc1", "values": [{"measurement": "AC50", "setting": "[2]", "value": "50 µM (active)"}, {"measurement": "AC50", "setting": "[3]", "value": "1.53 µM (active)"}, {"measurement": "AC50", "setting": "[8]", "value": "27.8 µM (active)"}, {"measurement": "AC50", "setting": "[4]", "value": "11.3 µM (active)"}, {"measurement": "AC50", "setting": "[5]", "value": "8.85 µM (active)"}, {"measurement": "outcome", "setting": "[6]", "value": "inactive"}, {"measurement": "AC50", "setting": "[7]", "value": "10.8 µM (active)"}, {"measurement": "outcome", "setting": "[9]", "value": "inactive"}]}]}
